We go through eleven compounds from PubChem BioAssay (NCI).

Compounds without any hit were thinned out: in the full panel of roughly 83,000, 20% have a hit.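 96-well plates, one dose, 48 hours. Percent growth reported; active if below 10.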 A number with no mark means an inactive call. The source made the active and inactive calls.

Test in all cases: NCI-60 one-dose screen, 48 h (100 = growth as untreated, 0 = no growth, -100 = all killed)
One assay has as its system DU-145 prostate. Particulars: 10 µM unless noted.
Another assay deals with K-562 leukemia. The settings on record: 10 µM unless noted.
Another assay relates to MALME-3M melanoma. The settings on record: 10 µM unless noted.
For another assay, the system named is MDA-MB-231 breast. The settings on record: 10 µM unless noted.
Another assay relates to RXF 393 renal. Particulars: 10 µM unless noted.
For another assay, the system named is SF-268 CNS. The settings on record: 10 µM unless noted.
The next assay relates to SF-295 CNS. Particulars: 10 µM unless noted.
Another assay has as its system SF-539 CNS. Particulars: 10 µM unless noted.
The next assay concerns UACC-257 melanoma. Particulars: 10 µM.
A further assay has as its system M14 melanoma. Particulars: 10 µM unless noted.

Take `COc1cc(-c2nc(-c3nc4ccccc4[nH]3)cc3c2[nH]c2ccccc23)cc(OC)c1OC`: the growth with DU-145 prostate is 53.8%; in the assay on K-562 leukemia, 31.9%; in the assay on MALME-3M melanoma, 32.7%; in the assay with MDA-MB-231 breast, 61.3%; in the assay with RXF 393 renal, 70.6%; in the assay with SF-268 CNS, 47.8%. Further, the growth is 1.13% (active) with SF-295 CNS, 68.4% in the assay with SF-539 CNS, 41.7% in the assay on UACC-257 melanoma and 23.4% with M14 melanoma.

For the compound `CC(C)C[C@H](NC(=O)Cn1ccc(NCc2ccccc2)cc1=O)B(O)O`, the growth was 36.6% in the assay with DU-145 prostate; 15.6% in the assay with K-562 leukemia; -21.2% (active) in the assay on MALME-3M melanoma; 28% in the assay on MDA-MB-231 breast; -51.7% (active) with RXF 393 renal; 3.08% (active) in the assay with SF-268 CNS. Further, the growth is 28.4% with SF-295 CNS, -29.4% (active) with SF-539 CNS, -3% (active) in the assay with UACC-257 melanoma and -17% (active) in the assay with M14 melanoma.

As for `Cc1nc(Nc2cccnc2)sc1C(=O)/C=C/c1ccc(F)cc1`, the growth in the assay on DU-145 prostate is 9.5% (active); with K-562 leukemia, 11.4%; in the assay on MALME-3M melanoma it was 88.1%; in the assay with MDA-MB-231 breast, 89.2%; in the assay on RXF 393 renal it was 18.1%; in the assay on SF-268 CNS it was 42.1%. Further, the growth in the assay with SF-295 CNS was 42.4%; in the assay with SF-539 CNS, 18.2%; in the assay on UACC-257 melanoma it was 73.5%; in the assay with M14 melanoma it was 25.5%.

For `COc1cc(Cn2c(SCC(=O)Nc3cc(OC)c(OC)c(OC)c3)nc3ccccc3c2=O)cc(OC)c1OC`, the growth was 94.6% in the assay on DU-145 prostate; 97.4% with K-562 leukemia; 82.8% in the assay on MALME-3M melanoma; 58.2% in the assay on MDA-MB-231 breast; 61.6% in the assay with RXF 393 renal; 54.7% with SF-268 CNS. Also, the growth in the assay on SF-295 CNS was 85.9%; in the assay with SF-539 CNS, 66.1%; with UACC-257 melanoma, 102%; in the assay on M14 melanoma it was 95%.

With `COc1cc(OC)c(C(=O)/C=C/c2ccc(C(F)(F)F)cc2)c(OC)c1`, the growth was 11.9% with DU-145 prostate; 32.3% in the assay with K-562 leukemia; 75.3% in the assay with MALME-3M melanoma; 59.7% in the assay on MDA-MB-231 breast; 41.1% with RXF 393 renal; 55.9% in the assay with SF-268 CNS. Besides, the growth in the assay with SF-295 CNS is 69.9%; with SF-539 CNS it was 68.7%; in the assay with UACC-257 melanoma, 62.5%; with M14 melanoma it was 59%.

For `O=C(CNc1c(Cl)cccc1Cl)Nc1ccc(-c2nc3ccccc3s2)cc1`, the growth was 85.7% in the assay on DU-145 prostate; 10.5% in the assay with K-562 leukemia; -50% (active) in the assay on MALME-3M melanoma; 56.9% in the assay with MDA-MB-231 breast; 86.6% with RXF 393 renal; 46.2% in the assay with SF-268 CNS. In addition, the growth in the assay on SF-295 CNS was 97.4%; in the assay with SF-539 CNS, 79.9%; with UACC-257 melanoma, 96.5%; with M14 melanoma it was 55.7%.

Take `COc1ccc(C(=O)/C=C/c2cc(C(=O)c3cc(OC)c(OC)c(OC)c3)ccc2OC)cc1`: the growth is 79.3% in the assay on DU-145 prostate; 12.8% in the assay with K-562 leukemia; 77.9% with MALME-3M melanoma; 51.8% in the assay with MDA-MB-231 breast; 73% in the assay with RXF 393 renal; 59.2% in the assay with SF-268 CNS. Besides, the growth in the assay on SF-295 CNS was 98.1%; in the assay with SF-539 CNS, 55%; with UACC-257 melanoma it was 68%; in the assay with M14 melanoma, 64.7%.

As to `Nc1c(C(=O)c2ccc(F)cc2)sc2nc3c(cc12)CCCC3`, the growth is 77.9% in the assay on DU-145 prostate; 25.8% with K-562 leukemia; 31.7% in the assay on MALME-3M melanoma; 85.7% in the assay on MDA-MB-231 breast; 56% in the assay with RXF 393 renal; 87.4% in the assay on SF-268 CNS. Further, the growth in the assay on SF-295 CNS is 72.6%; in the assay with SF-539 CNS, 95.3%; with UACC-257 melanoma, 95%; in the assay with M14 melanoma, 71%.

With `O=C(COc1ccccc1)N1N=C(c2ccc(Cl)cc2)CC1c1c[nH]c2ccccc12` (stereo not given), the growth with DU-145 prostate was 92%; with K-562 leukemia, 71.2%; in the assay on MALME-3M melanoma, 74.1%; in the assay with MDA-MB-231 breast it was 47.7%; in the assay on RXF 393 renal, 103%; in the assay with SF-268 CNS, 71.9%. Moreover, the growth was 92.1% in the assay on SF-295 CNS, 87.1% with SF-539 CNS, 89.1% in the assay with UACC-257 melanoma and 83.1% in the assay on M14 melanoma.

In the case of `O=C(NNC(=S)Nc1ccccc1)c1ccccn1`, the growth is 42.9% in the assay on DU-145 prostate; 28.6% in the assay on K-562 leukemia; 24.2% with MALME-3M melanoma; 43.5% in the assay with MDA-MB-231 breast; 35.4% with RXF 393 renal; 36.7% with SF-268 CNS. In addition, the growth in the assay on SF-295 CNS is 42.1%; with SF-539 CNS it was 31.5%; in the assay on UACC-257 melanoma it was 18.9%; in the assay on M14 melanoma, 25.3%.

On to `COc1ccc(/C=C/c2cc(N3CCOCC3)c3cc(F)c(F)cc3n2)cc1OC`, for which the growth in the assay on DU-145 prostate is 48.3%; with K-562 leukemia it was 28.9%; in the assay with MALME-3M melanoma it was 49.3%; in the assay on MDA-MB-231 breast, 45.9%; with RXF 393 renal, 52.2%; in the assay with SF-268 CNS, 31.4%. The growth is 31.4% in the assay with SF-295 CNS, 28.9% in the assay on SF-539 CNS, 45.4% in the assay on UACC-257 melanoma and 31.6% with M14 melanoma.
